This passage reports Potency results from PubChem BioAssay (Tox21).

SMILES strings stand for the structures. Records with an inconclusive call do not appear. A call without a number means that no potency is given here. Calls of active or inactive are those of the source. Calls come from the whole dose curve; as a rule, active = well fitted cell-killing curve with a large enough effect in the repeat runs; inconclusive = weak or mixed curves, or effect the other way; inactive = flat fitted curve, though single readings scatter.

This assay in a line: qHTS RealTime-Glo MT Cell Viability Assay in HepG2 cells - 40 hour (AID 1224870). Note: nearly all actives have a fitted effect of over 50% in size. Particulars: RealTime-Glo luminescence; series mostly up to 76.8 µM. An excerpt: National Center for Advancing Translational Sciences [NCATS]
NIH Chemical Genomics Center [NCGC]
U.S. Environmental Protection Agency [EPA]
National Institutes of Environmental Health Sciences [NIEHS]
National Toxicology Program [NTP]
U.S. Food and Drug Administration [FDA]
Measure of cell viability is critical in the cell-base assay. Analysis of cell viability is necessary for the characterization of cell responses to cytotoxic drugs and environmental stress. A RealTime-Glo MT Cell Viability Assay to monitor cell viability in real time of continues cell culture during 40 hours of compound treatment was used to screen Tox21 10K library compounds in HepG2 cells. The RealTime-Glo MT Cell Viability Assay is a nonlytic, homogeneous, bioluminescent method to measure cell viability in real time using a simple, plate-based method. The assay involves adding NanoLuc luciferase and a cell-permeant prosubstrate to cells in culture. Viable cells reduce the proprietary prosubstrate to generate a substrate for NanoLuc luciferase. This substrate diffuses from cells into the surrounding culture medium, where it is rapidly used by the NanoLuc Enzyme to produce a luminescent signal. The signal correlates with the number of viable cells, making the assay well suited for cytotoxicity studies.
Tox21 Assay Protocol Summary:
The mixture of HepG2 cell suspension and reagents were dispensed at 600cells/6 ul/well in 1536-well tissue culture treated black solid bottom plates using a Multidrop dispenser. After the assay plates were incubated at a 37 C/5% CO2 incubator for 5 hours, 23 nL of compounds dissolved in DMSO, positive and negative controls was transferred to the assay plate by a pintool work station. The plates were incubated at 37 C for 40 hours. The luminescence intensity were measured at 0h, 8h, 16h, 24h, 32h and 40h time points using ViewLux plate reader during compound treatment.
`CC1=C(CC=O)C(C)(C)CCC1`: the Potency result was “inactive”.

Consider `Cc1cc(O)c(C)c(C)c1O`, for which the Potency entry is “inactive”.

For `CC(C)Nc1cccnc1N1CCN(C(=O)c2cc3cc(NS(C)(=O)=O)ccc3[nH]2)CC1`, the Potency entry is “inactive”.

`CCOC(=O)[C@H](CCc1ccccc1)N[C@@H](C)C(=O)N(CC(=O)O)C1Cc2ccccc2C1`: the Potency entry was “inactive”.

Consider `C=C(C)[C@@H]1CCC2=CCC[C@@H](C)[C@]2(C)C1`, for which the Potency entry is “inactive”.

`CCCCCCCCOc1ccc(C(=O)O)cc1`: the Potency entry is “inactive”.

Take `CN1C(C(=O)Nc2ccccn2)=C(O)c2sccc2S1(=O)=O`: the Potency result is “inactive”.

Turning to `Clc1cc(Cl)nc(Cl)n1`, the Potency entry is “inactive”.

For `O=C(O)CCC(=O)C(=O)O`, the Potency entry was “inactive”.

Turning to `CC[N+](CC)(CCNC(=O)C(=O)NCC[N+](CC)(CC)Cc1ccccc1Cl)Cc1ccccc1Cl`, the Potency entry was “inactive”.

With `Cc1cc(C)c(N)cc1C`, the Potency result was “inactive”.

Consider `CN1C(=O)OC(C)(C)C1=O`, for which the Potency entry is “inactive”.

Turning to `CC(=O)[C@H]1[C@H](C#N)C[C@H]2[C@@H]3CC=C4C[C@@H](O)CC[C@]4(C)[C@H]3CC[C@@]21C`, the Potency result was “inactive”.

As for `COc1ccccc1Oc1c(NS(=O)(=O)c2ccc(C(C)(C)C)cc2)nc(-c2ncccn2)nc1OCCO`, the Potency entry is “inactive”.

Take `CC(C)(O)c1ccc(CNC(=O)c2cccnc2Oc2ccc3nonc3c2)cc1`: the Potency result was “inactive”.

In the case of `Nc1ncnc2c1ncn2[C@H]1CC[C@@H](CO)O1`, the Potency entry is “inactive”.

Turning to `COc1ccc(OC(=O)N(CC(=O)O)Cc2ccc(OCCc3nc(-c4ccccc4)oc3C)cc2)cc1`, the Potency result was “inactive”.

Regarding `O=C1NC(=O)c2cc([N+](=O)[O-])ccc21`, the Potency result was “inactive”.

As for `CC1=Nc2ccc3ccccc3c2C1(C)C`, the Potency result is “inactive”.

Regarding `COC(=O)CCS`, the Potency entry was “inactive”.

Regarding `C=C(C)C(=O)OCCOCCOC(=O)C(=C)C`, the Potency result was “inactive”.

With `CC[C@]1(O)C[C@H]2CN(CCc3c([nH]c4ccccc34)[C@@](C(=O)OC)(c3cc4c(cc3OC)N(C=O)[C@H]3[C@@](O)(C(=O)OC)[C@H](OC(C)=O)[C@]5(CC)C=CCN6CC[C@]43[C@@H]65)C2)C1`, the Potency result is “inactive”.

As for `CCOC(=O)c1ccc(O)c(O)c1`, the Potency entry was “inactive”.

Turning to `CN(C)CCC=C1c2ccccc2C=Cc2ccccc21`, the Potency result was “inactive”.

For the compound `c1ccc2c(c1)CCc1ccccc1N2`, the Potency entry is “inactive”.

As to `CCC(=O)OC`, the Potency entry is “inactive”.

For the compound `CCCCCC#CC(=O)OC`, the Potency result is “inactive”.

Regarding `C=Cc1ccc(S(=O)(=O)O)cc1`, the Potency entry is “inactive”.

`CC1(C)O[C@@H]2C[C@H]3[C@@H]4C[C@H](F)C5=CC(=O)C=C[C@]5(C)[C@H]4[C@@H](O)C[C@]3(C)[C@]2(C(=O)CO)O1`: the Potency result is “inactive”.

Take `CCCCCCC(C)(C)C(=O)O`: the Potency entry is “inactive”.

Regarding `CCC1(CO)COCOC1`, the Potency entry is “inactive”.

Turning to `C/C=C/C=C/C=O`, the Potency entry was “inactive”.

As for `CCCCCCCC/C=C\CCCCCCCCCCCC(=O)O`, the Potency entry was “inactive”.

`CCN(CC)CCNC(=O)COc1ccc(OC)cc1`: the Potency entry is “inactive”.

As for `CCn1cc(C(=O)O)c(=O)c2cc(F)c(N3CCNCC3)cc21`, the Potency entry is “inactive”.

For `CC(=O)OCCN(CCOC(C)=O)c1ccc(N=Nc2ccc([N+](=O)[O-])cc2C#N)cc1`, the Potency result was “inactive”.

With `COc1ncnc(NS(=O)(=O)c2ccc(N)cc2)c1OC`, the Potency entry is “inactive”.

For `CCCCOc1ccc(OCCCN2CCOCC2)cc1`, the Potency result was “inactive”.

For the compound `Cc1cc(O)ccc1O`, the Potency result is “inactive”.

With `C[C@H]1C[C@H](O)c2ccsc2S1(=O)=O`, the Potency result is “inactive”.
